The results in this text go back to PubChem BioAssay (NCATS).

Inconclusive results are not listed. Unmarked numbers belong to inactive results. Activity calls are given as the source filed them. Calls follow the shape of the dose curve; as a rule, active = well fitted cell-killing curve with a large enough effect; inconclusive = small, poorly fitted or top-dose-only effect; inactive = flat fitted curve, though single readings scatter.

A short description of the test: Cell Viability - LYMP2-018 (AID 985).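 Also: compound exposure lasted 24 hr at 37 °C; plate controls were DMSO only for no effect and tetraoctylammonium bromide at 92 µM for full effect; nearly all actives have a fitted effect of over 50% in size.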 To be noted: LYMP2-018 lymphoblastoid cells, viability (qHTS); series mostly up to 92.2 µM; activity change, negative = cytotoxicity: at the top concentration. The source says: NIH Chemical Genomics Center [NCGC]
NIH Molecular Libraries Screening Centers Network [MLSCN]
National Institutes of Environmental Health Sciences [NIEHS]
National Toxicology Program [NTP]
We have developed a 1536-well cell-based assay for quantitative high throughput screening (qHTS) against a number of cell lines to determine in vitro cytotoxicity of small molecules. This particular assay uses a human lymphoblastoid cell line (LYMP2-018) purchased from Coriell Institute for Medical Research.
NCGC Assay Protocol Summary:
The CellTiter-Glo luminescent cell viability assay (Promega) is a homogeneous method to measure the number of viable cells in culture. The end point readout of this assay is based on quantitation of intracellular ATP, an indicator of metabolic activity, using the luciferase reaction. Luciferase catalyzes the oxidation of beetle Luciferin to oxyluciferin and light in the presence of ATP. The luminescent signal is proportional to amount of ATP present.
Using the CellTiter-Glo luminescent cell viability assay, the amount of cellular ATP was measured in the lymphoblastoid cell line with complete culture medium following compound treatment for 24 hours. The assay was performed in opaque white Kalypsys 1536-well plates. In the screen, tetraoctylammonium bromide was used as positive control. Library compounds were measured for their ability to cause acute toxicity in the cell line, as reflected by a decrease in intracellular ATP levels, in a concentration-dependent manner. […] AC50 values were determined from concentration-response data modeled with the standard Hill equation.
qHTS protocol for CellTiter Glo lymphoblastoid cellular assay
[Step] [Parameter] [Value] [Description]
1. Reagent; 5 uL; 2500 lymphoblastoid cells/well
2. Time; 5 hr; 37 C incubation
4. Controls; 23 nL; Tetraoctylammonium bromide 6.4pM to 92 uM
5. Time; 24 hr; 37 C incubation
6. Reagent; 5 uL; CellTiter Glo reagent
7. Time; 30 min; Room Temperature
8. Detection; Luminescence; Viewlux plate reader
Keywords: cell viability, cytotoxicity, lymphoblastoid cell line, luminescence, NTPHTS, NTPHTS_NCGC, NIEHS, DSSTox, MLSMR, MLSCN, NIH Roadmap, qHTS, NCGC
Regarding `O=[N+]([O-])c1ccc(Cl)c(Cl)c1`, the “activity change, negative = cytotoxicity” value is -5.07%.
Still for that read-out and setting: as for `COc1ccc(C=O)cc1OC`, the figure is -0.392%.
Still for that read-out and setting: for `CCCSC(=O)Cl` the value was 3.42%; for `C[C@H]1CCCC(=O)CCC/C=C/c2cc(O)cc(O)c2C(=O)O1`, -27.9%.
In the case of `CC(C)(C)OO`, the Potency result was “inactive”.
Turning to `CC(Cl)Cl`, the “activity change, negative = cytotoxicity” value is -9.28%.
The same measure, in the same setting: for `COC1=CC(=O)O[C@@H](/C=C/c2ccc3c(c2)OCO3)C1` the value was -19.3%.
Consider `Brc1ccc(Oc2cc(Br)c(Br)cc2Br)c(Br)c1`, for which the Potency result was “inactive”.
On to `Clc1nc(Cl)nc(Nc2ccccc2Cl)n1`, for which the “activity change, negative = cytotoxicity” value was -7.31%.
Still for that read-out and setting: as for `O=C(Cl)C(Cl)(Cl)Cl`, the figure is -5.54%; as for `CCCCCCCC(=O)Cl`, -1.97%.
Same read-out and setting: for `Brc1ccccc1` the value was -6.69%.
Consider `C/C=C/c1ccc2c(c1)OCO2`, for which the “activity change, negative = cytotoxicity” value was 3.03%.
With `CCC[CH2][Sn]([Cl])([Cl])[Cl]`, the “activity change, negative = cytotoxicity” value was -10.3%.
Turning to `Cc1ccc2ccccc2c1`, the “activity change, negative = cytotoxicity” value is -8.15%.
On to `CCCOC(=O)c1ccccc1C(=O)OCCC`, for which the “activity change, negative = cytotoxicity” value was -9.78%.
On the same count and under the same terms, as for `O=C(Cl)/C=C/C(=O)Cl`, the figure is -6.37%.
Same read-out and setting: as for `Nc1ccc(Br)cc1`, the figure is 4.81%.
On to `N#CCCCl`, for which the Potency entry was “inactive”.
Turning to `CCSC(=O)Cl`, the “activity change, negative = cytotoxicity” value is -3.2%.
With `CCCC(=O)Cl`, the “activity change, negative = cytotoxicity” value was -1.88%.
As to `CCCCOCCOP(=O)(OCCOCCCC)OCCOCCCC`, the “activity change, negative = cytotoxicity” value is -5.77%.
Still for that read-out and setting: as for `CCNc1nc(Cl)nc(NC(C)C)n1`, the figure is -13.1%.
On the same count and under the same terms, for `C=CC(=C)C` the value was 2.48%; for `C=CCOC(=O)c1ccccc1N`, -0.872%.
For the compound `C=CC(C)=O`, the “activity change, negative = cytotoxicity” value is -2.64%.
Turning to `CC(C)(c1ccccc1)c1ccc(O)cc1`, the “activity change, negative = cytotoxicity” value was -10.9%.
The same measure, in the same setting: as for `c1ccc(-c2ccccc2)cc1`, the figure is -7.17%.
As for `BrCCBr`, the “activity change, negative = cytotoxicity” value is -7.76%.
On to `Clc1ccc2ccccc2c1`, for which the “activity change, negative = cytotoxicity” value is -14.9%.
Still for that read-out and setting: as for `CN=C=S`, the figure is -6.04%.
Same read-out and setting: as for `Clc1cccc(C(Cl)(Cl)Cl)n1`, the figure is -2.92%; as for `CCN(CC)c1ccccc1`, 5.81%; as for `c1ccc(N=Nc2ccccc2)cc1`, -21.4%.
For `Cc1ccccc1N`, the Potency entry is “inactive”.
On the same count and under the same terms, for `O=C(O)COc1ccc(Cl)cc1Cl` the value was “inactive”.
On to `OCC(Br)CBr` (stereo not given), for which the “activity change, negative = cytotoxicity” value was -3.94%.
Take `O=C=NC1CCCCC1`: the Potency result is “inactive”.
As to `Cc1cccc([N+](=O)[O-])c1`, the “activity change, negative = cytotoxicity” value is 5.96%.
For `C=CC(N)=O`, the Potency result is “inactive”.
